From PubChem BioAssay (NCATS) come the findings set out here.

Records with an inconclusive call do not appear. Calls of active or inactive are those of the source. Calls come from the whole dose curve; as a rule, active = well fitted cell-killing curve with a large enough effect; inconclusive = small, poorly fitted or top-dose-only effect, or effect the other way; inactive = no such curve, though single readings can be large or run the other way.
Potency is the fitted concentration of half-maximal effect.

A short description of the test: Quantitative High-Throughput drug screen in 47 multiple myeloma cell lines against the NCATS MIPE library collection: U266_ATCC cell viability assay (AID 1919864). Note: nearly all actives have a fitted effect of over 35% in size. As to conditions: U266 myeloma viability, CellTiter-Glo ATP luminescence, 48 h; series mostly up to 45.8 µM; viability (% of DMSO control): at the top concentration. An excerpt: PI: Beverly A. Mock Ph.D.
Laboratory of Cancer Biology and Genetics,
Center for Cancer Research, National Cancer Institute,
National Institute of Health, Bethesda, Maryland
Drug resistance and disease progression are common in multiple myeloma (MM) patients, underscoring the need for new therapeutic combinations. […] We hypothesized that effective combinations would reduce MYC expression and enhance p16 activity. […] These preclinical data identify potentially useful drug combinations for evaluation in drug-resistant MM and reveal potential mechanisms of combined drug sensitivity.
Described herein is the primary MIPE qHTS used to cherrypick compounds. Validated compounds were then further tested for potential synergistic activiy.
[1] Peat TJ, Gaikwad SM, Dubois W, Gyabaah-Kessie N, Zhang S, Gorjifard S, Phyo Z, Andres M, Hughitt VK, Simpson RM, Miller MA, Girvin AT, Taylor A, Williams D, D'Antonio N, Zhang Y, Rajagopalan A, Flietner E, Wilson K, Zhang X, Shinn P, Klumpp-Thomas C, McKnight C, Itkin Z, Chen L, Kazandijian D, Zhang J, Michalowski AM, Simmons JK, Keats J, Thomas CJ, Mock BA. Drug combinations identified by high-throughput screening promote cell cycle transition and upregulate Smad pathways in myeloma. Cancer Lett. 2023 Aug 1;568:216284. doi: 10.1016/j.canlet.2023.216284. Epub 2023 Jun 24. PMID: 37356470; PMCID: PMC10408729.
SEQUENCE No. (e.g., 1, 2, 3, etc.); […] (e.g., Cells, Incubation, Reagent, etc.); VALUE and DESCRIPTION.
1; Cells; 5 uL; white, solid bottom 1536-well Greiner assay plate.
2; Compounds; 23 nL; Kalypsis pin tool (Wako USA) equipped with a 1536-well pin head to transfer to the assay plates.
3; Incubation; 48 hours; 37C incubation.
4; Reagent;5uL; CellTiter Glo (Promega).
5; Detector; 425V; Luminescence; Viewlux PerkinElmer.
NOTES (numbers refer to Sequence numbers above)
1. The cell-based screening methods employed in this study were like those previously published. Briefly, the corresponding myeloma cell lines were screened in 1,536-well plates with 500 cells, 5-uL per well for inhibition of cell viability (assessed by measuring ATP levels with CellTiterGlo).
2. NCATS MIPE 4.0 library of approved and investigational drugs were added using the Kalypsis pin tool. Wells treated with DMSO only for 100% viability and media only for 0% viability were used as controls.
3. The assay plates were covered and incubated for 48 hours in a 37C, 5% CO2 incubator with controlled humidity.
4. After 48 hours, CellTilter-GloTM luminescent substrate mix (Promega) reagent was added to the assay plate and plates we incubated for 5 min at room temperature.
5. Signal was measured as median relative luminescence units on a ViewLux (PerkinElmer) multiplate reader.
[1] Heske CM, Davis MI, Baumgart JT, Wilson K, Gormally MV, Chen L, Zhang X, Ceribelli M, Duveau DY, Guha R, Ferrer M, Arnaldez FI, Ji J, Tran HL, Zhang Y, Mendoza A, Helman LJ, Thomas CJ. Matrix Screen Identifies Synergistic Combination of PARP Inhibitors and Nicotinamide Phosphoribosyltransferase (NAMPT) Inhibitors in Ewing Sarcoma. Clin Cancer Res. 2017 Dec 1;23(23):7301-7311. doi: 10.1158/1078-0432.CCR-17-1121. Epub 2017 Sep 12. PMID: 28899971; PMCID: PMC6636827.
On the technique in general: In ATP-based viability assays light output follows the ATP content of the culture.
For the compound `CCOC(=O)[C@H](CCc1ccccc1)N[C@H]1CS[C@H](c2cccs2)CN(CC(=O)O)C1=O`, the Potency is 5.9 µM (active).

Turning to `Cc1ccc(S(=O)(=O)N[C@@H](Cc2ccccc2)C(=O)CCl)cc1`, the Potency is 18.7 µM (active).

As for `O=NN(CCCl)C(=O)NC1CCCCC1`, the “viability (% of DMSO control)” value is 157% (inactive).

On to `CCN[C@H]1C[C@H](C)S(=O)(=O)c2sc(S(N)(=O)=O)cc21`, for which the “viability (% of DMSO control)” value was 129% (inactive).

Consider `NC(=O)c1ccc2[nH]ccc2c1`, for which the “viability (% of DMSO control)” value was 132% (inactive).

With `COC(c1ccccc1)(c1ccccc1)[C@H](Oc1nc(C)cc(C)n1)C(=O)O`, the “viability (% of DMSO control)” value is 142% (inactive).

In the case of `C[C@@H](NCCCc1cccc(C(F)(F)F)c1)c1cccc2ccccc12`, the “viability (% of DMSO control)” value was 121% (inactive).

Regarding `Cc1cccc(N(C)C(=S)Oc2ccc3ccccc3c2)c1`, the Potency was 20.9 µM (active).

Turning to `CCOC(=O)[C@H](CCc1ccccc1)N[C@H]1CCc2ccccc2N(CC(=O)O)C1=O`, the Potency was 18.7 µM (active).

`O=c1oc2c(O)c(O)cc3c(=O)oc4c(O)c(O)cc1c4c23`: the “viability (% of DMSO control)” value was 138% (inactive).

As for `CNNCc1ccc(C(=O)NC(C)C)cc1`, the “viability (% of DMSO control)” value was 136% (inactive).

On to `CNCC[C@H](Oc1cccc2ccccc12)c1cccs1`, for which the Potency was 2.35 µM (active).

As for `CN(C)c1ccc(C(=C2C=CC(=[N+](C)C)C=C2)c2ccc(N(C)C)cc2)cc1`, the Potency is 1.05 µM (active).

Take `Nc1nc(=S)c2[nH]cnc2[nH]1`: the Potency was 8.33 µM (active).

Take `COc1cc2c(Nc3ccc(Br)cc3F)ncnc2cc1OCC1CCN(C)CC1`: the Potency was 20.9 µM (active).

Consider `COc1ncnc(NS(=O)(=O)c2ccc(N)cc2)c1OC`, for which the “viability (% of DMSO control)” value was 150% (inactive).

Take `C1CCC(C(CC2CCCCN2)C2CCCCC2)CC1` (stereo not given): the Potency was 11.8 µM (active).

On to `COc1cc(NS(=O)(=O)c2ccc(N)cc2)nc(OC)n1`, for which the “viability (% of DMSO control)” value is 142% (inactive).

With `Cc1nnc(NS(=O)(=O)c2ccc(N)cc2)s1`, the Potency was 14.8 µM (active).

Regarding `COc1c(N2CCNC(C)C2)c(F)cc2c(=O)c(C(=O)O)cn(C3CC3)c12` (stereo not given), the “viability (% of DMSO control)” value was 126% (inactive).

With `Cc1oc(=O)oc1CN1CCN(c2cc3c(cc2F)c(=O)c(C(=O)O)c2n3C(C)S2)CC1` (stereo not given), the “viability (% of DMSO control)” value was 134% (inactive).

Regarding `CCOc1cc(N)c(Cl)cc1C(=O)NCC1CN(Cc2ccc(F)cc2)CCO1` (stereo not given), the “viability (% of DMSO control)” value was 140% (inactive).

Regarding `O=C(O)c1cc(=O)[nH]c(=O)[nH]1`, the “viability (% of DMSO control)” value is 124% (inactive).

For the compound `CN(CCOc1ccc(CC2SC(=O)NC2=O)cc1)c1ccccn1` (stereo not given), the Potency was 16.6 µM (active).

For `CCCc1nc(C)c2c(=O)[nH]c(-c3cc(S(=O)(=O)N4CCN(CC)CC4)ccc3OCC)nn12`, the Potency is 5.9 µM (active).

For `NC(=O)c1cccc(N)c1`, the “viability (% of DMSO control)” value is 120% (inactive).

Take `O=C(O)c1cccnc1`: the “viability (% of DMSO control)” value is 141% (inactive).

Consider `CCOC(=O)c1ccc(OC(=O)CCCCCN=C(N)N)cc1`, for which the “viability (% of DMSO control)” value is 147% (inactive).

For `CCCCOc1ccc(CC(=O)NO)cc1`, the Potency was 8.33 µM (active).

In the case of `COc1cccc(N(C)C(=S)Oc2ccc3c(c2)CCCC3)n1`, the “viability (% of DMSO control)” value was 106% (inactive).

In the case of `CCn1cc(C(=O)O)c(=O)c2cc(F)c(N3CCN(C)CC3)cc21`, the “viability (% of DMSO control)” value was 158% (inactive).

As to `COc1cc(NCc2ccc3nc(N)nc(N)c3c2C)cc(OC)c1OC`, the Potency was 1.48 µM (active).

In the case of `CC1=CC(=O)c2ccccc2C1=O`, the Potency was 18.7 µM (active).

On to `NC1(c2ccc(-c3nc4ccn5c(=O)[nH]nc5c4cc3-c3ccccc3)cc2)CCC1`, for which the Potency is 20.9 µM (active).

On to `O[C@@H](CNC[C@H](O)[C@H]1CCc2cc(F)ccc2O1)[C@@H]1CCc2cc(F)ccc2O1`, for which the Potency is 26.4 µM (active).

Consider `COc1ccc(C(=O)CC(=O)c2ccc(C(C)(C)C)cc2)cc1`, for which the Potency is 5.26 µM (active).

`CC(C)Cn1cnc2c(N)nc3ccccc3c21`: the Potency was 20.9 µM (active).

In the case of `COc1nc(N)nc2c1ncn2[C@@H]1O[C@H](CO)[C@@H](O)[C@@H]1O`, the Potency is 16.6 µM (active).

For the compound `N[C@@H](Cc1ccc(O)c(O)c1)C(=O)O`, the “viability (% of DMSO control)” value was 121% (inactive).

For the compound `CC(C)OC(=O)OCOP(=O)(CO[C@H](C)Cn1cnc2c(N)ncnc21)OCOC(=O)OC(C)C`, the Potency was 16.6 µM (active).
